Source: PubChem BioAssay (NCATS)
Where “and” joins values, the source holds several entries; their conditions need not be identical. Equal values may be shown once. Values without a mark were called inactive. Records with an inconclusive call do not appear. Calls of active or inactive are those of the source. Calls follow the shape of the dose curve; as a rule, active = well fitted curve in the direction sought with a large enough effect; inconclusive = small, poorly fitted or top-dose-only effect, or another doubt; inactive = no such curve, though single readings can be large; an effect the other way counts as inactive or inconclusive.

Biological target: Cytochrome P450 2C9 (Homo sapiens) (UniProt P11712)
Sequence (P11712 whole entry, looked up): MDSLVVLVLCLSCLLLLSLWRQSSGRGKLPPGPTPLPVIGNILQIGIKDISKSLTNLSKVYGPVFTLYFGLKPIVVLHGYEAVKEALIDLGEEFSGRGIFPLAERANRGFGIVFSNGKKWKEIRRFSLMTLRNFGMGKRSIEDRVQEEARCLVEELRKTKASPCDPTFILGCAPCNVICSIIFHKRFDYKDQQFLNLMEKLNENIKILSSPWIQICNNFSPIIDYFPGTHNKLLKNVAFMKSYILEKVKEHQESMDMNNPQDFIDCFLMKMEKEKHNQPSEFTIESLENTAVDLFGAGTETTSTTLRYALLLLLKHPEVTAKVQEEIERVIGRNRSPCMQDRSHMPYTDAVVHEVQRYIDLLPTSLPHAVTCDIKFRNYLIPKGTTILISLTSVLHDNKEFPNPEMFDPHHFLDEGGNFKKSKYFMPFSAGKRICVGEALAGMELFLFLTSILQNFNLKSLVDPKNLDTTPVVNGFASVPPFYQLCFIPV
Assay: qHTS Assay for Inhibitors and Substrates of Cytochrome P450 2C9 (AID 883); also: nearly all actives have a fitted effect of over 60% in size; also: potency is read from the fitted curve at half-maximal effect; as to activity change, negative = inhibition: % is scaled to controls: 0 for no effect and ±100 for the full control effect
Conditions: recombinant CYP2C9, luciferin-H luminescence, 60 min; series mostly up to 57.1 µM; activity change, negative = inhibition: at the top concentration
Summary of the method: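 A luminogenic readout tracked human CYP2C9 (10nM) converting deoxyluciferin (100uM, at KM) in 25mM KPO4 during 60 min at 37C with regenerated NADPH. Values normalized to 57uM sulphaphenazole as complete inhibition.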

Structure (SMILES) | Potency | activity change, negative = inhibition [%]
CCCCCCCC/C=C\CCCCCCCC(=O)NCCc1ccc(O)c(O)c1 | 1580 nM (active) | –
CCCc1c(-c2ccc(O)cc2)nn(-c2ccc(O)cc2)c1-c1ccc(O)cc1 | 3160 nM (active) | –
CNc1cc(NS(=O)(=O)c2ccc(N)cc2)nc(NC)n1 | 2000 nM (active) | –
CCCn1c(=O)c2[nH]c(C3CCCC3)nc2n(CCC)c1=O | – | -26.7
CCCCCCN(CCCCCC)C(=O)Cc1c(-c2ccc(F)cc2)[nH]c2ccccc12 | – | -18.5
OC1(c2ccc(Cl)cc2)CCN(Cc2c[nH]c3ccccc23)CC1 | – | 31.8
CC[N+](CC)(CC)CC(=O)Nc1c(C)cccc1C | – | 42.3
N#Cc1cc2nc(O)c(O)nc2cc1[N+](=O)[O-] | – | 36.2
O=C(O)Cc1c[nH]c2ccc(O)cc12 | – | 31.1
O=C(O)c1cc2cc(F)ccc2[nH]1 | – | 9.53
NC(N)=NC(N)=Nc1ccccc1 | – | 7.53
O=S(=O)(c1cccc2c(Cl)cccc12)N1CCCNCC1 | inactive | –
CC(=O)N[C@@H](Cc1c[nH]c2ccccc12)C(=O)OCc1cc(C(F)(F)F)cc(C(F)(F)F)c1 | 12600 nM (active) | –
C[C@H](NC(=O)/C(C#N)=C/c1ccc(O)c(O)c1)c1ccccc1 | inactive | –
O=c1onc2cnc3ccccc3n12 | – | 12.4

Biological target: Cytochrome P450 3A4 (Homo sapiens) (UniProt P08684)
Sequence (P08684 whole entry, looked up): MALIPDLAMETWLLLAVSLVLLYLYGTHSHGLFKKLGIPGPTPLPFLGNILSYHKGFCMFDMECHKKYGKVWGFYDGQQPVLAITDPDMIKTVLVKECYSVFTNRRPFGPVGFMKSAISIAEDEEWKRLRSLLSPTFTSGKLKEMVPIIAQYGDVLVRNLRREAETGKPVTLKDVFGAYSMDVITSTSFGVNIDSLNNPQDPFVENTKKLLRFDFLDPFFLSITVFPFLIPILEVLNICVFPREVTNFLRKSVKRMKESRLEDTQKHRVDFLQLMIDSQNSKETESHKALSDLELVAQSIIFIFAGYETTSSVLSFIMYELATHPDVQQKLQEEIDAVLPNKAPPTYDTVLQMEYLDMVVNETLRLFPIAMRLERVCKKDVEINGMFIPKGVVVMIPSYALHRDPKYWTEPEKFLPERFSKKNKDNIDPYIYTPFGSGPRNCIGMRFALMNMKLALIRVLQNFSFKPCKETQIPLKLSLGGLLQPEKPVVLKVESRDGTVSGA
Assay: qHTS Assay for Inhibitors and Substrates of Cytochrome P450 3A4 (AID 884); also: nearly all actives have a fitted effect of over 50% in size; also: potency is read from the fitted curve at half-maximal effect; as to activity change, negative = inhibition: % is scaled to controls: 0 for no effect and ±100 for the full control effect
Conditions: recombinant CYP3A4, Luciferin-PPXE luminescence; series mostly up to 57.1 µM; activity change, negative = inhibition: at the top concentration
Summary of the method: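 20 nM human CYP3A4 with 25 uM Luciferin-PPXE (at KM) in 200 mM KPO4, preincubated 10 min with compound; NADPH regeneration started a 60 min RT reaction. Luciferin detected by luminescence, normalized to 57 uM ketoconazole as full inhibition.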

Structure (SMILES) | Potency | activity change, negative = inhibition [%]
CCCCCCCC/C=C\CCCCCCCC(=O)NCCc1ccc(O)c(O)c1 | 3.16 µM (active) | –
CCCc1c(-c2ccc(O)cc2)nn(-c2ccc(O)cc2)c1-c1ccc(O)cc1 | 2.51 µM (active) | –
CNc1cc(NS(=O)(=O)c2ccc(N)cc2)nc(NC)n1 | 0.794 µM (active) | –
CCCn1c(=O)c2[nH]c(C3CCCC3)nc2n(CCC)c1=O | – | -5.39
CCCCCCN(CCCCCC)C(=O)Cc1c(-c2ccc(F)cc2)[nH]c2ccccc12 | 2.51 µM (active) | –
O=C(O)c1cc2cc(F)ccc2[nH]1 | – | 4.94
NC(N)=NC(N)=Nc1ccccc1 | – | -1.61
O=S(=O)(c1cccc2c(Cl)cccc12)N1CCCNCC1 | 5.01 µM (active) and 3.98 µM (active) | –
C[C@H](NC(=O)/C(C#N)=C/c1ccc(O)c(O)c1)c1ccccc1 | 3.16 µM (active) | –
O=c1onc2cnc3ccccc3n12 | 10 µM (active) | –

Biological target: Cytochrome P450 3A4 (Homo sapiens) (UniProt P08684)
Assay: qHTS Assay for Activators of Cytochrome P450 3A4 (AID 885); also: nearly all actives have a fitted effect of over 65% in size
Conditions: recombinant CYP3A4, Luciferin-PPXE luminescence, 60 min; series mostly up to 57.1 µM; activity change, positive = activation: at the top concentration
Summary of the method: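 Steps: enzyme/substrate mix dispensed; compound added, 10 min RT; NADPH regeneration solution added, 60 min RT; luciferin detection buffer stops reaction; 20 min later luminescence measured.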

Structure (SMILES) | activity change, positive = activation [%] | Potency
CCCCCCCC/C=C\CCCCCCCC(=O)NCCc1ccc(O)c(O)c1 | -82.1 | –
CCCc1c(-c2ccc(O)cc2)nn(-c2ccc(O)cc2)c1-c1ccc(O)cc1 | -83.4 | –
CNc1cc(NS(=O)(=O)c2ccc(N)cc2)nc(NC)n1 | -83.8 | –
CCCCCCN(CCCCCC)C(=O)Cc1c(-c2ccc(F)cc2)[nH]c2ccccc12 | -109 | –
O=S(=O)(c1cccc2c(Cl)cccc12)N1CCCNCC1 | – | inactive
C[C@H](NC(=O)/C(C#N)=C/c1ccc(O)c(O)c1)c1ccccc1 | -84.2 | –
O=c1onc2cnc3ccccc3n12 | -81.1 | –
